Inconclusive results are not listed. Calls of active or inactive are those of the source. Unless noted, calls come from the whole dose curve; as a rule, active = well fitted curve in the direction sought with a large enough effect in the repeat runs; inconclusive = weak or mixed curves; inactive = no such curve, though single readings can be large; an effect the other way counts as inactive or inconclusive.
What was measured:
[1] = qHTS assay to test for compound auto fluorescence at 535 nm (green) in HEK293 cells (AID 720680)
[2] = qHTS assay to test for compound auto fluorescence at 460 nm (blue) in HEK293 cell free culture (AID 720681)
Method in brief: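 Compounds were added to cell-free DMEM with 10% FBS and fluorescence read directly. The blue channel used 405 nm excitation and 460 nm emission, with triamterene as the reference fluorophore.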

[3] = qHTS assay to test for compound auto fluorescence at 535 nm (green) in HEK293 cell free culture (AID 720682)
Method in brief: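 Cell-free medium (DMEM, 10% FBS) receives compound or DMSO by pintool. Plate read directly at Ex 485/Em 535 nm. Signal converted to fluorescein equivalency.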

[4] = qHTS assay to test for compound auto fluorescence at 590 nm (red) in HEK293 cell free culture (AID 720683)
Method in brief: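 Cell-free wells of DMEM with 10% FBS received compound, and intrinsic fluorescence was read at excitation/emission 540/590 nm. Values expressed as equivalence to Rose Bengal sodium.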

[5] = qHTS assay to test for compound auto fluorescence at 590 nm (red) in HepG2 cell free culture (AID 720684)
Method in brief: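 Auto fluorescence equivalency versus Rose Bengal sodium, red channel Ex/Em 540/590 nm; compounds in cell-free MEM/10% FBS; DMSO vehicle control.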

[6] = qHTS assay to test for compound auto fluorescence at 460 nm (blue) in HepG2 cell free culture (AID 720685)
Method in brief: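 Cell-free plates of MEM plus 10% FBS received 23 nL compound or DMSO vehicle; blue-channel (405/460 nm) intensity scored against triamterene as reference fluorophore.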

[7] = qHTS assay to test for compound auto fluorescence at 460 nm (blue) in HepG2 cells (AID 720687)
Method in brief: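 HepG2 cells in MEM with 10% FBS, attached overnight at 37 C, were exposed to compound or DMSO for 1 hr at 37 C, 5% CO2. Blue fluorescence was read at 405/460 nm, with triamterene as reference fluorophore.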

[8] = molecular target: Glucocorticoid receptor (Homo sapiens) (UniProt P04150); assay: qHTS assay to identify small molecule agonists of the glucocorticoid receptor (GR) signaling pathway (AID 720691; active = well fitted activation curve with a large enough effect in the signal ratio in the repeat runs, not every such curve was filed as active; the % refers to the signal ratio)
Glucocorticoid receptor (Homo sapiens), sequence (P04150 whole entry, looked up): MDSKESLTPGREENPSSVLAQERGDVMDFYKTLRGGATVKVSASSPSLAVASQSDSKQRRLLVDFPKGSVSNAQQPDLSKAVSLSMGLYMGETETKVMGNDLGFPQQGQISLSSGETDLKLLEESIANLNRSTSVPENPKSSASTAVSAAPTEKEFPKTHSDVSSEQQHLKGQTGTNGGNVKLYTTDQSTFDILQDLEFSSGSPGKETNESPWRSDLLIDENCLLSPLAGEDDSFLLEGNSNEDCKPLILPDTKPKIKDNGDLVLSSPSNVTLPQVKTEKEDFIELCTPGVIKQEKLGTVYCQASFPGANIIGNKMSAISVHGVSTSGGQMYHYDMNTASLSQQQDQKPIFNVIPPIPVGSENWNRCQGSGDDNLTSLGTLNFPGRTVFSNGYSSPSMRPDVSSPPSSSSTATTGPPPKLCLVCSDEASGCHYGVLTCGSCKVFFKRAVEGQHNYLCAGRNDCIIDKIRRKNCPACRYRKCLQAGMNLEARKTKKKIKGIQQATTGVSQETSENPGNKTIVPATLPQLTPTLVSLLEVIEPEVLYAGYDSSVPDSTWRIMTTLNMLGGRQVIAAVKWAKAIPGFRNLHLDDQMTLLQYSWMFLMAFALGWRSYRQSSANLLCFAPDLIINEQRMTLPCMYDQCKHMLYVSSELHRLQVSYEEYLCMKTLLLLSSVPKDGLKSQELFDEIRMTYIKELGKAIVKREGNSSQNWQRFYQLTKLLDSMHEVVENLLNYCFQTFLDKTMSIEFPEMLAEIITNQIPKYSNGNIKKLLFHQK
Method in brief: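 Steps: seed GR-bla HeLa cells, incubate 4 h at 37 C/5% CO2; pin-transfer DMSO-dissolved compounds; incubate 18 h at 37 C; add LiveBLAzer B/G FRET substrate; after 2 h at room temperature, measure fluorescence.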

[9] = molecular target: Glucocorticoid receptor (Homo sapiens) (UniProt P04150); assay: qHTS assay to identify small molecule antagonists of the glucocorticoid receptor (GR) signaling pathway (AID 720692; active = well fitted inhibition curve with a large enough effect in the signal ratio in the repeat runs, not every such curve was filed as active; the % refers to the signal ratio)
Method in brief: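 Antagonism was scored as loss of dexamethasone-driven (5 nM final) reporter signal in HeLa cells bearing a glucocorticoid response element–beta-lactamase construct, after 18 h compound exposure at 37 C and 2 h FRET substrate loading.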

[10] = qHTS assay to identify small molecule antagonists of the glucocorticoid receptor (GR) signaling pathway - cell viability counter screen (AID 720693); note: nearly all actives have a fitted effect of over 55% in size
[11] = qHTS assay for identifying genotoxic compounds that show differential cytotoxicity against isogenic chicken DT40 cell lines with known DNA damage response pathways - Rad54/Ku70 mutant cell line (AID 743015); note: nearly all actives have a fitted effect of over 60% in size; note: potency is the fitted concentration of half-maximal effect
[12] = qHTS assay to identify small molecule antagonists of the androgen receptor (AR) signaling pathway - cell viability counter screen (AID 743033; note: nearly all actives have a fitted effect of over 45% in size)
[13] = qHTS assay to identify small molecule antagonists of the androgen receptor (AR) signaling pathway using the MDA cell line - cell viability counter screen (AID 743041; note: nearly all actives have a fitted effect of over 45% in size; note: potency is the fitted concentration of half-maximal effect)
Method in brief: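 Compound exposure lasted 16 h at 37C in MDA-kb2 AR-luc cells stimulated with R1881. Protease-based CellTiter-Fluor reagent was applied for the final 30 min and fluorescence measured.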

[14] = qHTS assay for identifying genotoxic compounds that show differential cytotoxicity against isogenic chicken DT40 cell lines with known DNA damage response pathways - Rev3 mutant cell line (AID 743014); note: nearly all actives have a fitted effect of over 55% in size; note: potency is the fitted concentration of half-maximal effect
[15] = qHTS assay to test for compound auto fluorescence at 535 nm (green) in HepG2 cell free culture (AID 720686)
[16] = qHTS assay for identifying genotoxic compounds that show differential cytotoxicity against isogenic chicken DT40 cell lines with known DNA damage response pathways - wild type cell line (AID 743012); note: nearly all actives have a fitted effect of over 60% in size
Method in brief: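 Cytotoxicity in repair-proficient parental chicken DT40 cells serves as the comparator for Rad54/Ku70- and Rev3-deficient lines. Cells were exposed to compounds for 40 h at 37 C/5% CO2, and ATP-based luminescence (CellTiter-Glo) measured viability.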

[17] = molecular target: Androgen receptor (Homo sapiens) (UniProt P10275); assay: qHTS assay to identify small molecule antagonists of the androgen receptor (AR) signaling pathway (AID 743035; active = well fitted inhibition curve with a large enough effect in the signal ratio in the repeat runs, not every such curve was filed as active; the % refers to the signal ratio)
Androgen receptor (Homo sapiens), sequence (P10275 whole entry, looked up): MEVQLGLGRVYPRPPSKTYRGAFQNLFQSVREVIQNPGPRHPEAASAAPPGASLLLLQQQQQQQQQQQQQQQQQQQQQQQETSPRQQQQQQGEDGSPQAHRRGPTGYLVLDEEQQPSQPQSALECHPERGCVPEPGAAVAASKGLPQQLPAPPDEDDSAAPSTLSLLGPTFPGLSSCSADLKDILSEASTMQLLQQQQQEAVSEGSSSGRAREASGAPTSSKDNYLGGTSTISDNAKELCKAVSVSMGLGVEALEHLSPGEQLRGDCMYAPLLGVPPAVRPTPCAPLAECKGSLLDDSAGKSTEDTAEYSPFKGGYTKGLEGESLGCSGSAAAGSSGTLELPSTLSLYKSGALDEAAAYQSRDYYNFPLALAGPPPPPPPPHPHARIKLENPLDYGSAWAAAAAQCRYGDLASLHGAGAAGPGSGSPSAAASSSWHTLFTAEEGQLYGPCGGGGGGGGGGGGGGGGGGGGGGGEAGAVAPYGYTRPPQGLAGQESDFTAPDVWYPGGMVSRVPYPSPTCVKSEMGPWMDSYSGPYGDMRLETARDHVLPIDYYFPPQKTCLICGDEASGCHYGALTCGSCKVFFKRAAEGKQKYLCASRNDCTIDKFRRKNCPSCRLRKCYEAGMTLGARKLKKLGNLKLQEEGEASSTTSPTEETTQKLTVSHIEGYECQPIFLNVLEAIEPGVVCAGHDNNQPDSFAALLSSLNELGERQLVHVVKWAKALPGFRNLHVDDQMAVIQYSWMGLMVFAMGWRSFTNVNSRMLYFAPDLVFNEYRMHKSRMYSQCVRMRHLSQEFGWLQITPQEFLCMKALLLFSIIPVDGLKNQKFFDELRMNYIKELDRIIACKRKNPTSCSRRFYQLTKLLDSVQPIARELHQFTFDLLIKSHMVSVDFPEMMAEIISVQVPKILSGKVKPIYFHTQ
Method in brief: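 Steps: seed AR-UAS-bla GripTite HEK293 cells, incubate 4 h at 37C; pin in test compound, then add agonist R1881; incubate 16 h at 37C; add LiveBLAzer B/G FRET substrate, 2 h at room temperature; read fluorescence.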

[18] = molecular target: Androgen receptor (Homo sapiens) (UniProt P10275); assay: qHTS assay to identify small molecule agonists of the androgen receptor (AR) signaling pathway (AID 743036; active = well fitted activation curve with a large enough effect in the signal ratio in the repeat runs, with a control signal flat, not every such curve was filed as active; the % refers to the signal ratio)
Method in brief: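 AR-bla HEK293 cells, 2,000/well; 4 h preincubation 37C/5% CO2; compound (DMSO) 16 h at 37C; LiveBLAzer B/G FRET substrate 2 h RT; fluorescence intensity read-out.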

[19] = molecular target: Androgen receptor (Homo sapiens) (UniProt P10275); assay: qHTS assay to identify small molecule agonists of the androgen receptor (AR) signaling pathway using the MDA cell line (AID 743040; note: nearly all actives have a fitted effect of over 20% in size)
Method in brief: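 Testing was done with the MDA-kb2 AR-luc line, a human breast carcinoma stably transfected with MMTV-luciferase containing AR and GR response elements. Cells were exposed 16 h at 37C before ONE-Glo luminescence detection.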

[20] = molecular target: Androgen receptor (Homo sapiens) (UniProt P10275); assay: qHTS assay to identify small molecule antagonists of the androgen receptor (AR) signaling pathway using the MDA cell line (AID 743042; note: nearly all actives have a fitted effect of over 55% in size)
Method in brief: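 MDA-kb2 breast carcinoma cells carrying MMTV-luciferase (AR/GR responsive) were co-treated with compounds and the agonist R1881 for 16 h at 37C. Inhibition read as ONE-Glo luminescence; CellTiter-Fluor fluorescence measured in parallel for cytotoxicity.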

Measured: Potency

OC[C@H]1O[C@@H]2O[C@H]3[C@H](O)[C@@H](O)[C@@H](O[C@H]4[C@H](O)[C@@H](O)[C@@H](O[C@H]5[C@H](O)[C@@H](O)[C@@H](O[C@H]6[C@H](O)[C@@H](O)[C@@H](O[C@H]7[C@H](O)[C@@H](O)[C@@H](O[C@H]8[C@H](O)[C@@H](O)[C@@H](O[C@H]9[C@H](O)[C@@H](O)[C@@H](O[C@H]1[C@H](O)[C@H]2O)O[C@@H]9CO)O[C@@H]8CO)O[C@@H]7CO)O[C@@H]6CO)O[C@@H]5CO)O[C@@H]4CO)O[C@@H]3CO
inactive: [1] | [2] | [3] | [4] | [5] | [6] | [7] | [8] | [9] | [10] | [11] | [12] | [13]

CC12CCC(CC1=O)C2(C)C (configuration not stated)
inactive: [1] | [2] | [3] | [4] | [5] | [6] | [7] | [9] | [10] | [14] | [11] | [12] | [13]

CO[Si](CCCNCCC[Si](OC)(OC)OC)(OC)OC
inactive: [1] | [3] | [4] | [5] | [6] | [15] | [7] | [8] | [9] | [10] | [16] | [14] | [11] | [12] | [13]

CCCCCCCCCCCCCCCCCC(=O)OCCCCCCCCCCCCCC(C)C
inactive: [1] | [2] | [3] | [4] | [5] | [6] | [7] | [9] | [10] | [16] | [14] | [11] | [12] | [13]

CCCCN(CCO)CCO
inactive: [1] | [2] | [3] | [4] | [5] | [6] | [7] | [8] | [9] | [10] | [16] | [14] | [11] | [12] | [13]

CN(C)C(=O)C(CCN1CCC(O)(c2ccc(Cl)cc2)CC1)(c1ccccc1)c1ccccc1
inactive: [1] | [2] | [3] | [4] | [5] | [6] | [7] | [10]
active: [14] 10.6 µM | [11] 10.6 µM | [13] 24.8 µM

CCCCc1ccc2cccc(S(=O)(=O)O)c2c1
inactive: [1] | [2] | [3] | [4] | [5] | [6] | [7] | [8] | [16] | [14] | [11] | [12] | [17] | [18] | [19] | [13] | [20]

CCCC(C)CO (configuration not stated)
inactive: [1] | [2] | [3] | [4] | [5] | [6] | [7] | [8] | [9] | [10] | [14] | [11] | [12] | [17] | [18] | [13] | [20]

CCCCCCOC(=O)c1ccccc1O
inactive: [1] | [2] | [3] | [4] | [5] | [6] | [7] | [8] | [9] | [11] | [12] | [17] | [19] | [13] | [20]

CC(C)CCCCCCN
inactive: [1] | [3] | [4] | [5] | [6] | [15] | [7] | [8] | [9] | [10] | [16] | [14] | [11] | [12] | [18] | [19] | [13] | [20]

CC(C)(O)c1ccccc1
inactive: [1] | [2] | [3] | [4] | [5] | [6] | [7] | [8] | [9] | [10] | [16] | [14] | [11] | [12] | [13]

COC(=O)c1ccc(C(=O)OC)c(C(=O)OC)c1
inactive: [1] | [2] | [3] | [4] | [5] | [6] | [7] | [9] | [10] | [11] | [12] | [13]

COc1ccc(N=[N+]([O-])c2ccc(OC)cc2)cc1
inactive: [1] | [2] | [3] | [4] | [5] | [6] | [7] | [8] | [10] | [16] | [14] | [11] | [12] | [13]

O=C(O)c1ccc[n+]([O-])c1
inactive: [1] | [2] | [3] | [4] | [5] | [6] | [7] | [8] | [9] | [10] | [16] | [11] | [12] | [17] | [18] | [19] | [13] | [20]
